Bead autofluor: flagged as autofluorescent in microsphere protease counterscreen; compound autofluorescence counterscreen, microsphere flow cytometry; active compounds read high; fluorescence intensity (no concentration beside the values); 3.1% of 360,000 active; in the data active = fluorescence intensity above about 16000; inconclusive = no clear call, values can overlap the other calls
BoNT-F LC inh: inhibitors of Botulinum neurotoxin F light chain protease; Multiplex microsphere protease cleavage assay, flow cytometry; inhibition, % at 10 µM; 0.22% of 360,000 active; in the data active = inhibition above about 35%, passing the limit was not always enough; inconclusive = no clear call, values can overlap the other calls
Anthrax LF prot: blocks Bacillus anthracis lethal factor protease | P15917 | AID 588501 | multiplex microsphere protease cleavage assay, LF | inhibition, % at 10 µM | 0.12% of 360,000 active
MazEF act: activators of E. coli MazEF toxin-antitoxin RNase; 0.32% of 350,000 active; FAM/BHQ RNA-DNA oligo cleavage fluorescence, 5 h; activation, % at 20 µM; in the data active = activation above about 50%
Target sequence (P0AE70 whole entry, looked up): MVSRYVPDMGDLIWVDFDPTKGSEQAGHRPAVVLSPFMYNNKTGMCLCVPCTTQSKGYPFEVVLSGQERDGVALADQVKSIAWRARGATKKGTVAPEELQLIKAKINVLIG
BoNT-A LC inh2: blocks Botulinum neurotoxin A light chain protease | AID 588499 | multiplex microsphere protease substrate cleavage, flow cytometry | inhibition, % at 10 µM | 0.17% of 360,000 active
Numbers stand for hits; . = inactive; ? = inconclusive; / = no result shown. Shown are actives, neighbours in structure and some others; about 3.7% of the full set was active somewhere. Cut-off read from the data, not from the text of the source, unless noted: active = inhibition above about 30%; inconclusive = no clear call, values can overlap the other calls; inactive = below that.

SMILES	Bead autofluor	BoNT-F LC inh	Anthrax LF prot	MazEF act	BoNT-A LC inh2
Nc1cc(Cl)ccc1N1CCCCC1	.	.	.	.	.
Cc1ccc(CNn2cnnc2SCc2ccc(F)cc2)cc1	22609	.	.	.	.
CC1=C(C(=O)NCc2ccccc2)C(c2ccc(C)o2)n2ncnc2N1 (stereo not drawn)	20601	.	.	.	?
O=C(O)CCC(=O)Nc1ccccc1C(=O)NC1CCCCC1	.	.	.	.	.
O=C(CCl)Nc1ccccc1Sc1ccc(Cl)cc1	20704	.	.	.	.
COC(=O)C1=C(C)NC(C)=C(C(=O)OC)C1c1ccc(N(C)C)cc1	23084	.	.	.	?
O=C(c1cc2ccccc2o1)N1CCN(S(=O)(=O)c2ccc(F)c(F)c2F)CC1	/	/	/	.	/
COc1ccc(NC(=O)C2CCN(S(C)(=O)=O)CC2)cc1OC	.	.	.	.	.
CC(C)NC(=O)Nc1cccc2c1O[C@H](CN(C)C(=O)Nc1ccccc1)[C@@H](C)CN([C@H](C)CO)C2=O	.	.	.	.	.
CCCS(=O)(=O)NC(=O)C1(C)CCN(C(=O)Cc2ccc(F)cc2)C1 (stereo not drawn)	.	.	.	/	.
Cc1ccc2c(c1)sc1nc(=O)n(-c3ccc(Cl)c(Cl)c3)c(=O)n12	22447	.	.	.	?
Cc1cc2nc(-c3ccc(Cl)cc3)c(Cc3ccsc3)n2c(C)c1Br	.	.	.	/	.
CCc1nc2ccc(C(=O)N(C)Cc3ccco3)cn2c1N(CC)Cc1cccc(Br)c1	.	.	.	/	.
O=[N+]([O-])c1ccc(N2CCCCC2)c2ncccc12	.	.	.	.	.
C(=N\c1nc2ccccc2[nH]1)/c1cccs1	23619	.	.	.	?
Cc1c(NC(=O)/C=C/c2cccs2)c(=O)n(-c2ccccc2)n1C	22938	.	.	.	.
N#CCCN1CCN(C(=S)c2ccc(-c3ccc(Cl)cc3)o2)CC1	20131	.	.	.	?
O=C(NC12CC3CC(CC(C3)C1)C2)c1ccc([N+](=O)[O-])o1	.	.	.	.	.
Cc1cc(=O)[nH]c2c(C)c(N)ccc12	23024	.	.	.	.
Cc1nn(-c2nccs2)c2c1C(=O)CC(C)(C)C2Br (stereo not drawn)	.	.	.	.	.
O=C(CSc1nc2[nH]ncc2c(=O)[nH]1)Nc1ccc(Cl)cc1	.	.	.	.	.
COc1ccc(NS(=O)(=O)c2ccc(C(=O)N3CCN(c4ccc(F)cc4)CC3)cc2)cc1	.	.	.	.	.
Cc1nc2cc(OC3(C)CCN(Cc4ccc(OC(F)(F)F)cc4)C3)ccc2s1 (stereo not drawn)	.	.	.	/	.
O=C(c1ccco1)N(Cc1ccc2c(c1)OCO2)Cc1cc2cc3c(cc2[nH]c1=O)OCO3	.	.	.	.	.
O=C(NCCc1ccncc1)C(F)(F)F	24347	.	.	.	.
SMILES	Bead autofluor	BoNT-F LC inh	Anthrax LF prot	MazEF act	BoNT-A LC inh2
COc1ccc(NS(=O)(=O)c2ccc(N3C(=O)CCC3=O)cc2)cc1	24859	.	.	.	.
Cn1c(SCCOc2ccccc2Cl)nnc1-c1ccncc1	.	.	.	.	.
C=CCNc1ncnc2c1cnn2-c1ccc(OC)cc1	16362	.	.	.	.
CCCCOc1cccc(-c2cc(C(=O)NNC(=S)NCC)c3ccccc3n2)c1	19871	.	.	.	.
Cc1ccc(C(=O)NCc2ccccc2)c(F)c1F	.	.	.	.	.
Cc1nc2c(C(=O)NCc3ccccc3Cl)c[nH]n2c(=O)c1Cl	.	.	.	.	.
CCOC(=O)c1c(C)[nH]c(C)c1C(=O)COC(=O)c1cccc(S(=O)(=O)N(CC)CC)c1	.	.	.	.	.
CC(C)Oc1cccc(NC(=O)c2cccn(Cc3ccc4c(c3)OC(F)(F)O4)c2=O)c1	.	.	.	.	.
CN(C)c1ccc(/C=N/NC(=O)c2ccccn2)cc1	.	.	.	.	.
OCCNC(=S)Nc1ccc2c(c1)OCCO2	.	?	30.0	.	.
CCOC(=O)C1=C(C)NC2=C(C1c1ccc([N+](=O)[O-])cc1)S(=O)(=O)c1ccccc12 (stereo not drawn)	17917	.	.	.	?
c1ccc2sc(NC3=NCN(C4CCCCCC4)CN3)nc2c1	19894	.	.	.	.
CC(C)CCNC(=O)C(=O)NC1CCCC1	.	.	.	.	.
COc1ccc(NC(=O)NCc2ccccn2)cc1OC	19081	.	.	.	.
CC(=O)N(C(C)=O)c1ccc(Oc2ccc(Oc3ccc(N(C(C)=O)C(C)=O)cc3)cc2)cc1	.	.	.	.	.
Cc1cccc(C)c1N1CCN(c2nc(N(C)C)oc(=O)c2C#N)CC1	23077	.	.	.	.
CCOc1ccc(NC(=O)CNC(=O)c2nn(-c3ccc(OC)cc3)c(=O)c3ccccc23)cc1	.	.	.	73.2	.
COc1ccc(NC(=O)c2c(C(F)(F)F)nn(C)c2SCc2ccccc2)cc1	16890	.	.	.	.
CC(C)Oc1ccc(S(=O)(=O)N2CCOCC2)cc1NC(=O)C(C)Oc1ccc(F)cc1 (stereo not drawn)	?	.	.	.	.
Cc1ccc(N(c2ncnc(N)c2[N+](=O)[O-])C2CCCCC2)cc1	23258	.	.	.	.
CN(C)c1ccc(/C=N/NC(=O)c2cnc3ccccc3c2)cc1	.	.	.	190	.
O=S(=O)(NN=Cc1ccc(O)cc1O)c1cc(Cl)c(Cl)cc1Cl	.	.	.	.	.
COCCNC(=O)COc1ccc(Br)cc1Cl	.	.	.	.	.
CC1(C)CC(N2CCOCC2)=CC(=[N+]2CCOCC2)C1	.	.	.	.	.
CC(=O)[C@@H]1[C@@H](C(=O)c2ccccc2)[C@]2(C(=O)Nc3ccccc32)[C@H]2C=Cc3cc(F)ccc3N12	.	.	.	.	.
SMILES	Bead autofluor	BoNT-F LC inh	Anthrax LF prot	MazEF act	BoNT-A LC inh2
CCc1nc(N2CCCCC2C(=O)O)c2oc3ccccc3c2n1 (stereo not drawn)	.	.	.	.	.
N#C/C(=C\c1cccs1)C(=O)N1CCOCC1	.	?	.	.	?
O=C(Nc1ccc(CN2CCOCC2)cc1)c1ccc(Cl)cc1	.	.	.	.	.
Cc1ccccc1-c1nnc(SCC(=O)Nc2ccc(Cl)cc2)n1N	.	.	.	.	.
O=C(CNC(=O)c1ccco1)OCC(=O)c1ccc2c(c1)CCCC2	17018	.	.	.	.
CCOC(=O)c1c(NC(=O)COC(=O)c2cnc(C)cn2)sc(C(=O)N(C)C)c1C	16695	.	.	.	.
O=C(CN1C(=O)NC2(CCCC2)C1=O)Nc1nc(-c2ccc(F)cc2)cs1	.	.	.	.	.
O=C1C=C(c2ccc3ccccc3c2)C[C@@H](c2ccc(F)cc2)C1	.	.	.	.	.
CCN1CCN(C(=O)c2cc(-c3cccnc3)nc3ccc(Br)cc23)CC1	20068	.	.	.	?
